Experimental data: PubChem BioAssay AID687016 (The Scripps Research Institute Molecular Screening Center, 2013)
The whole screen tested about 370,000 compounds, of which about 2,800 (0.76%) were called active. The full list was thinned out, with actives kept by preference. Values without a mark were called inactive. No stated cut-off is given here; in the data, active means inhibition above about 21%; inactive means the rest.

biological target: E3 ubiquitin-protein ligase UHRF1 (Homo sapiens) (UniProt Q96T88); experiment: UHRF1 methylated DNA binding inhibitors, primary screen, counter-screen for MBD2 inhibitor project, biochemical, TR-FRET, human UHRF1, single concentration (AID 687016); conditions: UHRF1 binding to methylated oligo, at 4.4 µM, stronger effect = higher value;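 further: UHRF1 SRA domain binding a hemimethylated CpG hairpin DNA probe; 0% = median of test compound wells and 100% = reference inhibitor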
Sequence (Q96T88 whole entry, looked up, the tested form may be a part): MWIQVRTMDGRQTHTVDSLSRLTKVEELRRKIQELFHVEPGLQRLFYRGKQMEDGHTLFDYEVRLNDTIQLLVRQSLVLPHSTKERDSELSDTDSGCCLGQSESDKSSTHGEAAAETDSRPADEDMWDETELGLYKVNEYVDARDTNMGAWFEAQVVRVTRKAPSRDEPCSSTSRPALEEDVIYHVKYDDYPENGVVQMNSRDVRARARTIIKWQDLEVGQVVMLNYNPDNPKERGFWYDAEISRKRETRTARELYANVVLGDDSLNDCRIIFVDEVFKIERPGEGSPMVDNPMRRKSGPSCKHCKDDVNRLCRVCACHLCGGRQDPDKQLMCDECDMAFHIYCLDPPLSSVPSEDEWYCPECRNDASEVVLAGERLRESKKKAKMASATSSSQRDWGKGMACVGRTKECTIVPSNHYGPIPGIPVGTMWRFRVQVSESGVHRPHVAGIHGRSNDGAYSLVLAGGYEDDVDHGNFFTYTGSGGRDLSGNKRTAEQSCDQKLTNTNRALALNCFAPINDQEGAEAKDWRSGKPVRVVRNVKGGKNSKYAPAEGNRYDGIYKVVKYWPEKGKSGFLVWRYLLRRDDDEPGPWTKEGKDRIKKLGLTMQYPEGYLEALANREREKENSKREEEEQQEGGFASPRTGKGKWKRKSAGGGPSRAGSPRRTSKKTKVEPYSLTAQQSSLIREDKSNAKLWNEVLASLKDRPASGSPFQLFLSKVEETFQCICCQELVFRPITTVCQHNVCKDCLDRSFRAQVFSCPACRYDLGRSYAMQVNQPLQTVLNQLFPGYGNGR

SMILES	inhibition
O=C(O)CCCn1cc(NC(=O)COc2cccc(Cl)c2)cn1	5.22%
C[C@H]1Cn2cnc(C(=O)N[C@H](C)c3ccccc3)c2C(=O)N1	11.2%
OC(c1ccccc1)C(CN1CCOCC1)c1ccccc1 (centres undefined)	-2.23%
CCCCNC(=O)C[C@@H]1C(=O)N(CCc2ccc(Cl)cc2)C2=CCCC[C@]21C(=O)OCC	-3.97%
O=C(Nc1cccc(F)c1)c1cc(-c2ccco2)nc2ccccc12	23% (active)
COc1ccc(CSc2nnc(-c3cccc(C)c3)n2C)cc1	0.25%
O=C1C(=O)N(Cc2ccc(-c3ccsc3)cc2)c2ccc(OC(F)(F)F)cc21	1.64%
FC(F)(F)c1ccccc1Cc1c(-c2ccccc2)nc2c3ccccc3ccn12	14.2%
COc1ccc(OCC(=O)Nc2cc(C)c(Cl)cc2OC)c([N+](=O)[O-])c1	-2.47%
CSc1nccc(NC(=O)c2ccc(C(C)(C)C)cc2)n1	5.85%
Cc1cc(/C=N/n2cnnc2)c(C)n1-c1ccc2ncccc2c1	0.89%
Cc1nc(CNc2ncnc3ccc(-c4ccc5c(c4)OCO5)cc23)cs1	-2.89%
O=C(NCCCNC(=O)c1ccccc1Cl)c1cnccn1	4.5%
COc1cccc(Cn2cc(COC(=O)Nc3ccc(F)cc3)nn2)c1	0.48%
COC(=O)Cc1csc(/N=C/c2c(O)n(-c3cccc(C(F)(F)F)c3)c(=O)c3ccccc23)n1	20.8% (active)
Cc1noc(C)c1NC(=O)Nc1cccc2c1O[C@H](CN(C)C(=O)Nc1ccccc1)[C@@H](C)CN([C@H](C)CO)C2=O	-2.78%
COc1ccc(CCNC(=O)CCn2c(=O)c3ccccc3n(CC(=O)NCC3CCCO3)c2=O)cc1OC (centres undefined)	2.05%
COc1ccc(CCNc2nc(-c3cccc(NC(C)=O)c3)cs2)cc1OC	63% (active)
COc1cc2[nH]c(=S)n(CCN3CCCCC3C)c(=O)c2cc1OC (centres undefined)	8.11%
COc1cccc2c1C(=O)c1c(O)c3c(c(O)c1C2=O)CC(O)(C(C)=NNC(=O)c1ccc(Cl)c(Cl)c1)CC3OC1CC(N)C(O)C(C)O1 (centres undefined)	96% (active)
CCCCCC(=O)Nc1ccc(-c2cn3cccnc3n2)cc1	23.5% (active)
COc1ccc(-c2[nH][nH]c(=O)c2NC(=O)c2ccc([N+](=O)[O-])cc2)cc1	-5.21%
CC(C)CNc1cccc2c1S(=O)(=O)N(Cc1cn(Cc3ccccc3C(F)(F)F)nn1)Cc1ccccc1O2	1.83%
O=C(COc1cccc(Cl)c1)NCc1ccccc1	36% (active)
COC(=O)C1CN(CCc2ccccc2)CCS(=O)(=O)N1Cc1ccc(F)cc1 (centres undefined)	2.78%
C[C@@H]1ON(C)[C@H]2C[C@H]3c4[nH]c5cccc(-c6ccc7c(c6)OCO7)c5c4CCN3C[C@@H]12	4.06%
Cc1cccc(NC(=O)C2CCCN(C(=O)Nc3ccc(F)cc3)C2)c1C (centres undefined)	10.2%

SMILES	inhibition
COc1ccc(N2C(=O)C(CC(=O)Nc3ccc(F)cc3)N(CCc3cccs3)C2=O)cc1 (centres undefined)	1.34%
COc1ccc(Cn2cc(CN3[C@@H](CC(C)C)COc4cc(Br)ccc4S3(=O)=O)nn2)cc1	-1.35%
COc1ccc(S[C@]2(C(=O)N(C)C)CC(=O)N(c3ccc(OC)cc3)[C@@H]2c2ccc(OC)cc2)cc1	2.01%
CC(C)(C)C(=O)CN1C2=NCCN2c2ccccc21	0.42%
Cc1nn(-c2ccccc2)c(Cl)c1/C=N/NC(=O)c1nn(C)cc1[N+](=O)[O-]	23.8% (active)
C[C@@H]1CN([C@@H](C)CO)C(=O)c2cccc(NC(=O)Nc3cccc4ccccc34)c2O[C@H]1CN(C)S(=O)(=O)c1ccccc1F	-3.8%
COc1nc(N(C)C)nc(N2CC(=O)N(CCNS(=O)(=O)c3ccc(C)cc3)C2=N)n1	22.6% (active)
COc1cccc(CSc2nnc(-c3cccnc3)n2Cc2ccccc2)c1	-0.03%
CCS(=O)(=O)Nc1cc(C(=O)OC)ccc1C(=O)OC	-4.74%
O=C(NCc1cccs1)C1CCCN(S(=O)(=O)c2ccc([N+](=O)[O-])cc2)C1 (centres undefined)	1.19%
Cc1noc(C)c1NC(=O)Nc1ccc2c(c1)C(=O)N([C@H](C)CO)C[C@H](C)[C@@H](CN(C)C(=O)Nc1ccc(C(F)(F)F)cc1)O2	-2.17%
COCC(=O)N1CCCC(C(=O)c2ccc(C(F)(F)F)cc2)C1 (centres undefined)	2.82%
CCCCCCCCNS(=O)(=O)/C=C/c1cc(C)ccc1CNC(=O)OC(C)(C)C	-7.08%
CCOc1cc2[nH]c(=S)n(CCN3CCCCC3C)c(=O)c2cc1OCC (centres undefined)	66% (active)
CCOc1ccc(NC(=O)c2ccc(CSc3nnnn3C)cc2)cc1	-0.48%
CN[C@H]1C[C@H]2c3cc(N4CCOCC4)ccc3CCN2C[C@H]1[C@H](C)O	-0.07%
CCOc1ccc(NC(=O)c2ccc(NC(=O)CN3C(=O)C(=O)N(CC(C)C)C3=O)cc2)cc1	3.55%
CCN(Cc1ccncc1)C(=O)CCc1ccccc1	-1.14%
CC(=O)N1CCc2cc(S(=O)(=O)NCCC(=O)N3CCCC3)ccc21	2.88%
O=C(Nc1ccccc1)N1CCN(Cc2nc3ccccc3c(=O)[nH]2)CC1	0.95%
O=C(CNS(=O)(=O)c1ccccc1F)N1CCN(c2ccccn2)CC1	-1.25%
O=C(CCNC(=O)c1ccc([N+](=O)[O-])cc1)NC1CCCCC1	-0.33%
COc1ccc(-c2cc(-c3nnc(SCc4ccc([N+](=O)[O-])cc4)n3N)[nH]n2)cc1	-1.01%
Cc1ccc(COC(=O)CN2C(=O)NC3(CCCC3)C2=O)cc1	42.5% (active)
CCCCC(=O)Nc1ccc(C(=O)NCCCn2ccnc2)cc1	-2.85%
COC(=O)C1CN(Cc2ccc(F)cc2)CCS(=O)(=O)N1Cc1ccc(Cl)cc1 (centres undefined)	2.67%
COC(=O)c1ccc2nc(-c3cccc(Br)c3)c(Cc3ccccc3C(F)(F)F)n2c1	3.57%
